From PubChem BioAssay (NCATS)
Results filed as inconclusive are left out. The source made the active and inactive calls. Unless noted, calls come from the whole dose curve; as a rule, active = well fitted curve in the direction sought with a large enough effect; inconclusive = small, poorly fitted or top-dose-only effect, or another doubt; inactive = no such curve, though single readings can be large; an effect the other way counts as inactive or inconclusive.

Assays:
[1] = AP1 Signaling Pathway (AID 357; active = well fitted curve in either direction with a large enough effect, not every such curve was filed as active;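 note: ME-180 reporter cells stimulated with EGF at its EC50 level; % is set by controls: 0 for no effect and ±100 for the full control effect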); conditions: ME-180 AP-1-bla reporter, EGF-induced, beta-lactamase ratio, 5 h; at 38 µM (top of the series)
Outline: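 Read-out was the 460nm/530nm emission ratio (excitation 405nm) after CCF4 loading for 2.5 hours at room temperature. Cells carried an AP-1-driven beta-lactamase reporter, were stimulated with EC50 EGF plus compound for 5 hours, and AC50 values came from titrations.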

[2] = NFAT Signaling Pathway (AID 444; active = well fitted curve in either direction with a large enough effect, not every such curve was filed as active;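 note: carbachol stimulus at about its EC50 of 1 µM final; % is set by controls: 0 for no effect and ±100 for the full control effect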); conditions: Jurkat NFAT-bla M1, carbachol, beta-lactamase ratio, 5 h; at 38 µM (top of the series)
Outline: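 Jurkat cells carrying an NFAT-driven β-lactamase reporter and co-transfected muscarinic M1 receptor were treated with compound plus carbachol (1 uM final, an EC50 level) for 5 h at 37 °C. CCF4 loading followed for 1 h at RT; 460/530 nm ratio gave %activity.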

[3] = Stat Signaling Pathway (AID 446; active = well fitted curve in either direction with a large enough effect, not every such curve was filed as active;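 note: ME-180 cervical cancer cells given 40 pM IL-6 alongside compound; SIE-controlled beta-lactamase reporter measured as 460/530 nm FRET emission ratio; % is set by controls: 0 for no effect and ±100 for the full control effect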); conditions: ME-180 SIE beta-lactamase reporter, IL-6 stimulated, 5 h; at 38 µM (top of the series)
Outline: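 ME-180 SIE-bla cells; overnight plating; cpd + IL-6 40 pM, 5 h, 37 C; LiveBLAzer 2.5 h RT; 460/530 nm emission ratio. Normalized to 300 pM IL-6 and 125 nM JAK inhibitor controls.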

[4] = target: Glucocorticoid receptor (Homo sapiens) (UniProt P04150); assay: GR-GFP Redistribution (AID 450;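 active = compounds whose dose series gives a full or clear partial fitted curve of increased nuclear translocation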; note: potency is the fitted concentration of half-maximal effect); conditions: U2OS GR-GFP nuclear translocation, laser cytometry, 2 h
Sequence of Glucocorticoid receptor (Homo sapiens) (P04150 whole entry, looked up, the tested form may be a part): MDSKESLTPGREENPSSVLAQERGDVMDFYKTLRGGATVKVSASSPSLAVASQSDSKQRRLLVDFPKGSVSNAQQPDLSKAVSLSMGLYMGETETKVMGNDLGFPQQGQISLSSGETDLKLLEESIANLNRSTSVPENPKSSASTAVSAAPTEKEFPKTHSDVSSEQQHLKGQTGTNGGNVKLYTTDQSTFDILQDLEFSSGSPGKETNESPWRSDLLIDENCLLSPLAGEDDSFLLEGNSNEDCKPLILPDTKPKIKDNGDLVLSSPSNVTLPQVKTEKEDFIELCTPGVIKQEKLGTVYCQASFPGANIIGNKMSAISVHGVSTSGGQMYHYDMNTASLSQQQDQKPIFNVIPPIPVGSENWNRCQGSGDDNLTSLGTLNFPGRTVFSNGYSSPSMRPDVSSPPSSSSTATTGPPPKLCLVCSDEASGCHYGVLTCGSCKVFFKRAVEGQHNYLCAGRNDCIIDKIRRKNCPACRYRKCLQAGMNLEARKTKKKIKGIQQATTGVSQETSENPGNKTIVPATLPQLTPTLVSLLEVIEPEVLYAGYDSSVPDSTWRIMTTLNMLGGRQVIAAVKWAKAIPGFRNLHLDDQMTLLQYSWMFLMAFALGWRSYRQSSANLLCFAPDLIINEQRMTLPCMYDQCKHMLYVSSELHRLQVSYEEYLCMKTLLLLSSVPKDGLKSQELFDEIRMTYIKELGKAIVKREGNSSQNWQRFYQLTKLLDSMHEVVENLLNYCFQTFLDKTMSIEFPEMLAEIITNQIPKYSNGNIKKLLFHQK

[5] = target: Glucocorticoid receptor (Homo sapiens) (UniProt P04150); assay: GR-EFC Redistribution (AID 451; calls by dose curve; note: potency is the fitted concentration of half-maximal effect); conditions: CHO-K1 GR-EFC translocation, beta-gal luminescence, 2 h
Outline: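 CHO-K1 cells stably expressing nuclear-localized β-gal enzyme acceptor and GR fused C-terminally to the enzyme donor fragment; ligand-driven nuclear translocation restores β-gal by complementation. Compounds titrated up to 46 uM final, 2 h at 37 °C; luminescence read.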

[6] = target: Mitogen-activated protein kinase 10 (Mus musculus) (UniProt Q61831); assay: JNK3 AlphaScreen Assay (AID 530; active = well fitted curve in either direction with a large enough effect, not every such curve was filed as active;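 note: kinase came from lysate of stimulated human HepG2 cells; signal reports phosphorylation of biotinylated GST-cJun 1-79 at Ser73 with 10 µM ATP; % is set by controls: 0 for no effect and ±100 for the full control effect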)
Outline: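 JNK3 came from HepG2 lysates pre-activated with IL-1beta and TNF-alpha and phosphorylated biotinylated GST-cJun (1-79) at 10 uM ATP, pH 7.6, room temperature. Compounds were titrated. AlphaScreen signal used anti-phospho-cJun (Ser73) antibody.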

[7] = target: 3',5'-cyclic-AMP phosphodiesterase 4B (Homo sapiens) (UniProt Q07343); assay: qHTS Assay for Inhibitors of PDE-IV (AID 607; active = well fitted activation curve with a large enough effect in the main read-out, with a control signal flat, not every such curve was filed as active; note: % of control where 0% means no effect)
Outline: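 ACTOne HEK293 cells carry a modified cAMP-gated CNG channel and express endogenous PDE4; plated 1000 cells/well, compounds up to 22.9 uM final. Membrane-potential dye fluorescence (ex 535/em 590) was read; parental cells received 10 uM forskolin + 100 uM RO 20-1724.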

[8] = target: Guanine nucleotide-binding protein G(i) subunit alpha-1 (Homo sapiens) (UniProt P63096); assay: qHTS Assay for Inhibitors of RGS12 GoLoco Motif Activity (Green Fluorophore) (AID 879);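 note: 0% = labeled peptide with Gαi1 and full inhibition = labeled peptide alone without protein; negative values mean loss of peptide binding seen as reduced polarization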
Sequence of Guanine nucleotide-binding protein G(i) subunit alpha-1 (Homo sapiens) (P63096 whole entry, looked up): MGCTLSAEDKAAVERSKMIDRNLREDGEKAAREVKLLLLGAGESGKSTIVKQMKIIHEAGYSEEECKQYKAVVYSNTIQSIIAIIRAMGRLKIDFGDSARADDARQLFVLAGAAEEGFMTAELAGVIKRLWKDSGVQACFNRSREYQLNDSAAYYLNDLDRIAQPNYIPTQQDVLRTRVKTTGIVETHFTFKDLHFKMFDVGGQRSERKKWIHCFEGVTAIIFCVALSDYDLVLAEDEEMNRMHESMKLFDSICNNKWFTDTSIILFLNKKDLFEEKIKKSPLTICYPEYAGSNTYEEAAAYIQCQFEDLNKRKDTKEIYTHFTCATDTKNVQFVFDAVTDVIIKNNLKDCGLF
Outline: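 Fluorescence polarization assay: 50 nM Gαi1 with 10 nM FITC-labeled RGS12 GoLoco peptide in 10 mM Tris pH 7.5, 150 mM NaCl, 0.1 mM GDP, 0.05% NP40, 10 min at room temperature with compound.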

[9] = qHTS Assay for Identification of Small Molecule Agonists for Thrombopoietin (TPO) Signaling Pathway (AID 917); note: % is set by controls: 0 for no effect and ±100 for the full control effect
Outline: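 Murine Ba/F3 cells stably expressing human TPO receptor and a Glycoprotein IIb promoter–luciferase reporter were IL-3-starved overnight, then treated with compounds plus TPO (26 pM final, its EC50) for 24 hrs at 37 C; luminescence was read.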

[10] = target: Muscarinic acetylcholine receptor M1 (Rattus norvegicus) (UniProt P08482); assay: qHTS Assay for Antagonists of Acetylcholine Muscarinic M1 Receptor: Kinetic Measurement of Intracellular Calcium Response (AID 943);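 note: Fluo-4 calcium signal as peak divided by basal fluorescence over 4 min; nearly all actives have a fitted effect of over 75% in size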
Sequence of Muscarinic acetylcholine receptor M1 (Rattus norvegicus) (P08482 whole entry, looked up): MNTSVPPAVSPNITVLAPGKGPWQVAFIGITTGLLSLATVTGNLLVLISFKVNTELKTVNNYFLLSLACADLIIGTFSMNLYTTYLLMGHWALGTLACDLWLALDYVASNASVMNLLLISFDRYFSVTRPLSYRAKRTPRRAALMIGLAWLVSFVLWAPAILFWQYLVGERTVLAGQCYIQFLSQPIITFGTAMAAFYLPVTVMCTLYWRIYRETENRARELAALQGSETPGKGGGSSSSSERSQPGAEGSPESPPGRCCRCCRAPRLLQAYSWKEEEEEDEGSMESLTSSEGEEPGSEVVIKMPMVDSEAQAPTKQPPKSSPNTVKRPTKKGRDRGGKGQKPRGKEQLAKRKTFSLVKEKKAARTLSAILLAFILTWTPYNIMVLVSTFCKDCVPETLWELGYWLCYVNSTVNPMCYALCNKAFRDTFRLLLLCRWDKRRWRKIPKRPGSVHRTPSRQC
Outline: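 Intracellular calcium flux, recorded with Fluo-4 in a kinetic plate reader, served as signal; the response to carbachol at EC80 (100 nM final) was taken as maximal over minimal fluorescence after a 10 min compound pre-incubation in rat M1-CHO cells.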

[11] = target: Pyruvate kinase (Leishmania mexicana) (UniProt Q27686); assay: qHTS Validation Assay for Inhibitors of Leishmania Mexicana Pyruvate Kinase (AID 945);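 note: 0% = DMSO only neutral control wells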
Outline: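 Pyruvate kinase activity of E451W LmPYK (0.2 nM) was followed as ATP output after 1 h at room temperature with 0.5 mM PEP and 0.1 mM ADP, detected by PKLight luminescence.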

[12] = target: Pyruvate kinase PKM (Homo sapiens) (UniProt P14618); assay: qHTS Assay for Activators of Human Muscle Pyruvate Kinase (AID 954; active = well fitted curve in the direction sought with a large enough effect, not every such curve was filed as active;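 note: 0% = uninhibited enzyme and -100% = no enzyme or full thiadiazolimine inhibition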)
Outline: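 Luminescence from a luciferase ATP-detection/stop reagent reported PKM2 activity. Reactions contained 0.1 nM purified human enzyme, 0.5 mM PEP, 0.1 mM ADP and 7 mM MgCl2 at pH 7.2, run 1 h at RT.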

[13] = target: alpha-glucosidase (Oryza sativa, rice) (UniProt Q653V4); assay: Counterscreen for Glucocerebrosidase Inhibitors: qHTS Assay for Rice alpha-Glucosidase at pH 5.0 (AID 997);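 note: 0% = full activity with enzyme and -100% = basal without enzyme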
Outline: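 Rice alpha-glucosidase (4 nM final) with 400 uM 4-methylumbelliferyl-alpha-D-glucopyranoside in citrate buffer pH 5.0, 20 min at room temperature, stopped at pH 10; fluorescence 365/440 nm, compounds 0.7 nM–77 uM, AC50 from Hill fits.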

[14] = Validation of Assay for Modulators of Lamin A Splicing (AID 1459; active = well fitted curve in the direction sought with a large enough effect in the signal ratio; the % refers to the signal ratio;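 note: cells exposed to compound for two days before reading; 0% is about no effect; ratio rise marks activators and ratio drop marks inhibitors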)
Outline: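 S3 HeLa cells stably expressing a lamin A-EGFP splicing minigene and DsRed2 were seeded at 600 cells/well in Opti-MEM with 2% FBS, pin-dosed, and incubated 48 hrs at 37 °C, 5% CO2. Laser-scanning cytometry (488 nm) gave GFP/RFP total intensity ratio.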

[15] = qHTS Assay for Lipid Storage Modulators (AID 1519; calls by dose curve); conditions: Drosophila S3 cells, BODIPY lipid droplet/cell ratio, laser cytometry, cells loaded with oleic acid
Outline: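 Cells seeded at 5,000 per well were treated with compounds over a concentration series and loaded with oleic acid (400 uM, as added). Lipid droplet fluorescence (488 nm excitation, 500-530 nm channel) was read by laser-scanning cytometry and normalized to 20 uM Triacsin C.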

[16] = target: DNA repair nuclease/redox regulator APEX1 (Homo sapiens) (UniProt P27695); assay: qHTS Validation Assay for Inhibitors of the Human Apurinic/apyrimidinic Endonuclease 1 (APE1) (AID 1705)
Outline: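 Human APE1 was preincubated with compound for 15 min at room temperature, then 50 nM (final) THF-abasic double-stranded DNA substrate bearing 5'-TAMRA and 3'-BHQ-2 was added. Incision-driven fluorescence rise (ex 525/em 598 nm) was read kinetically.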

[17] = Counterscreen for APE1 Inhibitors: Fluorescent Dye Displacement Validation Assay (AID 1707);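 note: plate controls were ThO with dsDNA and no compound for no effect and ThO without dsDNA for full effect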
Outline: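 Thiazole Orange displacement from dsDNA: 250 nM ThO with 50 nM TAMRA-labelled abasic-site (tetrahydrofuran) duplex in 50 mM Tris-HCl pH7.5, 50mM NaCl, 2 mM MgCl2, 0.01% Tween-20. Loss of endpoint fluorescence (ex 480 nm, em 540 nm) flags DNA binders.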

[18] = target: Endonuclease 4 (Escherichia coli (strain K12)) (UniProt P0A6C1); assay: Counterscreen for APE1 Inhibitors: qHTS Validation Assay for Inhibitors of Endonuclease IV (AID 1708); note: % is set by controls: 0 for no effect and ±100 for the full control effect
Outline: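 2 nM enzyme was preincubated with compounds for 15 min at room temperature in 50 mM Tris-HCl pH 7.5, 50 mM NaCl, 2 mM MgCl2, 1 mM DTT, 0.01% Tween-20. 50 nM THF-abasic TAMRA/BHQ-2 duplex substrate started the reaction.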

[19] = qHTS for differential inhibitors of proliferation of Plasmodium falciparum line 7G8 (AID 1815);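 note: parasite growth measured after three days of incubation; plate controls were vehicle wells for no effect and reference inhibitor wells for full effect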
[20] = qHTS for differential inhibitors of proliferation of Plasmodium falciparum line GB4 (AID 1816); conditions: Potency: Plasmodium falciparum GB4 proliferation inhibition;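 note: parasite growth measured after 72 h incubation; 0% = vehicle DMSO and -100% = reference inhibitor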
[21] = qHTS for differential inhibitors of proliferation of Plasmodium falciparum line 3D7 (AID 1876);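 note: parasite growth measured after three days of culture; 0% = vehicle wells and -100% = reference inhibitor wells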
[22] = qHTS for differential inhibitors of proliferation of Plasmodium falciparum line D10 (AID 1877);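 note: parasites grown with compound for 72 h before DNA staining; plate controls were vehicle wells for no effect and reference inhibitor wells for full effect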
[23] = qHTS for differential inhibitors of proliferation of Plasmodium falciparum line Dd2 (AID 1882); conditions: Potency: Plasmodium falciparum Dd2 proliferation inhibition;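 note: compound exposure of 72 h on infected erythrocytes; plate controls were DMSO vehicle for no effect and 0.29 µM artemisinin for full effect; nearly all actives have a fitted effect of over 65% in size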
Outline: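 SYBR Green I DNA fluorescence read-out, ex 485/em 535 nm. Signals were normalized to 0.29 uM artemisinin and DMSO wells, then corrected using vehicle-only plates flanking each stack. Parasite growth ran 72 h in erythrocytes before lysis.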

[24] = qHTS for differential inhibitors of proliferation of Plasmodium falciparum line W2 (AID 1883); conditions: Potency: Plasmodium falciparum W2 proliferation inhibition;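 note: parasites grown with compound for 72 h before lysis and staining; 0% = vehicle wells and -100% = control inhibitor wells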
[25] = qHTS for differential inhibitors of proliferation of Plasmodium falciparum line HB3 (AID 1886); conditions: Potency: Plasmodium falciparum HB3 proliferation inhibition;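 note: parasites grown with compound for 72 h before SYBR Green readout; plate controls were vehicle for no effect and reference inhibitor for full effect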
[26] = target: ATP-dependent DNA helicase Q1 (Homo sapiens) (UniProt P46063); assay: qHTS Validation Assay for Inhibitors of RecQ-Like Dna Helicase 1 (RECQ1) (AID 2353);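 note: plate controls were DMSO vehicle for no effect and enzyme-free control for full effect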
Outline: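 50 nM RECQ1T1 preincubated 15 min with compound in Tris pH 8.0 buffer with MgCl2, DTT, Tween-20 and 2.5 ug/ml poly(dI-dC); started with 200 nM TAMRA/BHQ-2 forked duplex and 2 mM ATP. Unwinding read as fluorescence (525/598 nm), two reads 2 h apart.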

[27] = Validation screen for small molecules that induce DNA re-replication in MCF 10A normal breast cells (AID 463097); note: 0% is about no effect; nearly all actives have a fitted effect of over 60% in size
Outline: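 Readout: Hoechst nuclear fluorescence intensity, 405 ex / 500-530 em, by scanning plate imager; re-replication scored as increase in nuclei with elevated DNA content. Cells exposed to compound 48 hr, 37 C, 5% CO2 beforehand.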

[28] = Quantitative high throughput screen for delayed death inhibitors of the malarial parasite plastid, 96 hour incubation (AID 488745);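 note: luciferase-expressing P. falciparum in erythrocytes at 2% hematocrit and 0.1% parasitemia; % is set by controls: 0 for no effect and ±100 for the full control effect; nearly all actives have a fitted effect of over 70% in size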
Outline: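 Growth of reporter-bearing P. falciparum in red cells is measured after 96 h with compound, covering two erythrocytic cycles. Luminescence from the integrated luciferase serves as the growth signal.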

[29] = Quantitative high throughput screen for delayed death inhibitors of the malarial parasite plastid, 48 hour incubation (AID 488752); note: % is set by controls: 0 for no effect and ±100 for the full control effect; nearly all actives have a fitted effect of over 65% in size
Outline: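 One parasite generation (48 h, 37 C, 5% CO2) of luciferase-reporter P. falciparum in erythrocytes is run with test compound; decreased luminescence indicates inhibited growth.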

[30] = target: M-phase phosphoprotein 8 (Homo sapiens) (UniProt Q99549); assay: qHTS Validation Assay for Inhibitors for MPP8 Chromodomain Interactions with Methylated Histone Tails (AID 488949);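 note: AlphaScreen signal from MPP8 chromodomain bound to biotinylated H3K9me3 peptide; top concentration of the series differs between compounds; % is set by controls: 0 for no effect and ±100 for the full control effect; nearly all actives have a fitted effect of over 55% in size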
Sequence of M-phase phosphoprotein 8 (Homo sapiens) (Q99549 whole entry, looked up): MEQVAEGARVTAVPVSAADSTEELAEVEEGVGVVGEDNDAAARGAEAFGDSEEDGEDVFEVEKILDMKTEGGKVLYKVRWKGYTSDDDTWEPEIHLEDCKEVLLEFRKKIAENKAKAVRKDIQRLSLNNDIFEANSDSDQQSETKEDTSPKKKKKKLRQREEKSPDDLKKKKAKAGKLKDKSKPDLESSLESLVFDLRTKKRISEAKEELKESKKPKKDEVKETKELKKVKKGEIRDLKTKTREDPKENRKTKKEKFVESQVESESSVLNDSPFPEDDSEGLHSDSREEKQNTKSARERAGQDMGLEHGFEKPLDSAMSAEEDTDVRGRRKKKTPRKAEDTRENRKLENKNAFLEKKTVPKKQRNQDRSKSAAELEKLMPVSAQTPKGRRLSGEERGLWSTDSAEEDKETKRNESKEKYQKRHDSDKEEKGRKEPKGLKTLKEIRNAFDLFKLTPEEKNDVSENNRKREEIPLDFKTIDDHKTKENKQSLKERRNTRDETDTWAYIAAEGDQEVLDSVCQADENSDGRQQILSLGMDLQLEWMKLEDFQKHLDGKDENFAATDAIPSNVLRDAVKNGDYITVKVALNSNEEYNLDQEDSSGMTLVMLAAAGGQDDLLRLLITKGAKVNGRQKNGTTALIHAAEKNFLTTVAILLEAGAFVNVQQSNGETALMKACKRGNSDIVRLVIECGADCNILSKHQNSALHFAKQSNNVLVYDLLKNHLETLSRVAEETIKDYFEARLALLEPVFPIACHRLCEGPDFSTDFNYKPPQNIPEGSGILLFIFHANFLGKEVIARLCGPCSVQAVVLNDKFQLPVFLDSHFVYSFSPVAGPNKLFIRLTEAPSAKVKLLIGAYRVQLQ
Outline: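 MPP8 (50 nM) was preincubated with biotinylated H3(1-18)K9me3 peptide (50 nM) in PBS pH 7.4, 0.01% Tween-20 for 30 min at room temperature, then with compounds for 30 min; binding was detected by AlphaScreen.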

[31] = target: Transient receptor potential cation channel subfamily V member 1 (Homo sapiens) (UniProt Q8NER1); assay: HTS Assay for Compounds that Act as Enhancers of the Vanilloid Receptor 1 (AID 488979); note: 0% is about no effect
Outline: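 TRPV1-expressing cells loaded with Fluo-8 calcium dye; compounds added and calcium influx read kinetically for 3 min (agonist phase), then capsaicin at EC20 added and read 2 min more for enhancement. Fluorescence ex 480/em 520 nm.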

[32] = target: Thyrotropin receptor (Homo sapiens) (UniProt P16473); assay: qHTS Assay for Antagonists of the Thyroid Stimulating Hormone Receptor (AID 488980); note: 0% is about no effect
Sequence of Thyrotropin receptor (Homo sapiens) (P16473 whole entry, looked up): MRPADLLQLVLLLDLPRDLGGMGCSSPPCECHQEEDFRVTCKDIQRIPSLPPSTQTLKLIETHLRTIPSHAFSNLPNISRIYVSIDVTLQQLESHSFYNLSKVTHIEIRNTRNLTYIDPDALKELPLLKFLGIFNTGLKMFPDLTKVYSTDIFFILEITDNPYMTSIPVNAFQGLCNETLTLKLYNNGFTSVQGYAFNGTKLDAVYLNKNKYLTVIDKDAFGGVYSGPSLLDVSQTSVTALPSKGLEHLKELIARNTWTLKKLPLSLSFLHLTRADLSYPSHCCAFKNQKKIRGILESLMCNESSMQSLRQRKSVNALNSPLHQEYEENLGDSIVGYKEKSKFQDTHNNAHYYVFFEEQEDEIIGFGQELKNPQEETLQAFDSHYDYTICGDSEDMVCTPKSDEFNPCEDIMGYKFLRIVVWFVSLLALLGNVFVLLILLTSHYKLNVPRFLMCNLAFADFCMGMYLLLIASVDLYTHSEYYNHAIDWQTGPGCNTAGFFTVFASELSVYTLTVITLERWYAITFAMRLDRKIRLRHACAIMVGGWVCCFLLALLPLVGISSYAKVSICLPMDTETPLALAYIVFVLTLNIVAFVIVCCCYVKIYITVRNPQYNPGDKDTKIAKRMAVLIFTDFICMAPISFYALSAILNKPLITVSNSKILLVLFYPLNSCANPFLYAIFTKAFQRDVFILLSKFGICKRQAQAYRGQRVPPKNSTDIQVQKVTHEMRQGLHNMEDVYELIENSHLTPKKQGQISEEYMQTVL
Outline: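 HEK293 cells transfected with human TSHR, suspended in HEPES-buffered HBSS with 70 uM RO 20-1724, were treated with compounds plus TSH at EC80 (4 nM final). cAMP was measured by competitive HTRF (cryptate anti-cAMP antibody, cAMP-d2 acceptor).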

[33] = target: Galactokinase (Homo sapiens) (UniProt P51570); assay: qHTS Validation Assay for Inhibitors of Human Galactokinase (GALK) (AID 493189); note: 0% is about no effect
Sequence of Galactokinase (Homo sapiens) (P51570 whole entry, looked up): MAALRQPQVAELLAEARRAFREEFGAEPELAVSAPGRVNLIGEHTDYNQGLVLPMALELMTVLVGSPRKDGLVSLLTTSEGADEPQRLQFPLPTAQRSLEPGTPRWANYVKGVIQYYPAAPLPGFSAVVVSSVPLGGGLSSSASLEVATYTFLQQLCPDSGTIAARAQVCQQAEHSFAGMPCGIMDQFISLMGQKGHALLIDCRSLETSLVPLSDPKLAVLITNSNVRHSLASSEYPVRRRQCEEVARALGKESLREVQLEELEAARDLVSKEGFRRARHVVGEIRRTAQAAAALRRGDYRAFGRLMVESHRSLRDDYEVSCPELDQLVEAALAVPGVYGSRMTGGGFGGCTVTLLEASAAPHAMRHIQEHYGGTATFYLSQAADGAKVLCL
Outline: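 GALK (5 nM) with 35 uM ATP and 100 uM galactose in HEPES pH8.0, MgCl2, NaCl, DTT, BSA; 1 h at room temperature. Residual ATP read by Kinase-Glo Plus luminescence after 10 min.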

[34] = Validation screen for small molecules that induce DNA re-replication in SW480 colon adenocarcinoma cells (AID 504364); note: 0% is about no effect
Outline: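 Cells are treated 48 hr with test compound, stained 40 min with Hoechst at 37 C, and scanned for nuclear fluorescence; compounds inducing re-replication increase nuclei with elevated intensity.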

[35] = target: Voltage-gated inwardly rectifying potassium channel KCNH2 (Homo sapiens) (UniProt Q12809); assay: qHTS Assay for Small Molecule Inhibitors of the Human hERG Channel Activity (AID 588834);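 note: top concentration of the series differs between compounds; % is set by controls: 0 for no effect and ±100 for the full control effect; lower thallium flux fluorescence means stronger hERG block; nearly all actives have a fitted effect of over 50% in size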
Sequence of Voltage-gated inwardly rectifying potassium channel KCNH2 (Homo sapiens) (Q12809 whole entry, looked up): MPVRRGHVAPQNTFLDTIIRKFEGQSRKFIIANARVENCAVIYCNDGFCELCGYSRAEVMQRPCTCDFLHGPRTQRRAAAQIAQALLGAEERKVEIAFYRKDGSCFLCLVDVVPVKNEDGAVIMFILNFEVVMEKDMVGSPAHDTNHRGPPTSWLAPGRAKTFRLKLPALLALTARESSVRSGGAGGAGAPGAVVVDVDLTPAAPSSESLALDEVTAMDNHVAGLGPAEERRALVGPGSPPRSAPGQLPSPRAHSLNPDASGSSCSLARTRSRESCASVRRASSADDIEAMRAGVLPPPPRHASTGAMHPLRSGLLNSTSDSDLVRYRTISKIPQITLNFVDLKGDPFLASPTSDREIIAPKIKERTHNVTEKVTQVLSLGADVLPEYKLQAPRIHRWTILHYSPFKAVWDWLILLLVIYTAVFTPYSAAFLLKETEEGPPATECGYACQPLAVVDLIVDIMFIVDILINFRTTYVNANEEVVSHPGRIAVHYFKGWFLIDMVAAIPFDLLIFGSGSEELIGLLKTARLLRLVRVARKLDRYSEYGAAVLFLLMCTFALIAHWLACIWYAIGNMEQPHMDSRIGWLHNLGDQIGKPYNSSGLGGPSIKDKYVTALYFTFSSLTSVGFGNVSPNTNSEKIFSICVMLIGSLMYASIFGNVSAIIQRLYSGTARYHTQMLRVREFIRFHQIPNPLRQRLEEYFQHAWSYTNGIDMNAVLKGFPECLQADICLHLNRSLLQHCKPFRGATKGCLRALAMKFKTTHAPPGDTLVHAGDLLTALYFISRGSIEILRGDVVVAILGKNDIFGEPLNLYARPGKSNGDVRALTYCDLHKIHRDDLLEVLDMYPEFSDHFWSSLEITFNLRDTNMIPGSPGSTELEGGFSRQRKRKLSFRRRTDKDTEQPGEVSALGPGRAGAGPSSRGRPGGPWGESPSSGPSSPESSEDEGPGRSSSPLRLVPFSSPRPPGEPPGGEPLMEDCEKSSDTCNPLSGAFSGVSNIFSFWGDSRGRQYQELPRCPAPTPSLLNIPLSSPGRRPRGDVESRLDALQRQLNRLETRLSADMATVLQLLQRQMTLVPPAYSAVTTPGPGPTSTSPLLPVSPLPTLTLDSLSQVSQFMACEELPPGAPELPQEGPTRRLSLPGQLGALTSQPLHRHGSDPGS
Outline: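 U2OS cells transduced with hERG via BacMam (MOI ~100), plated 2000/well, loaded with FluxOR thallium dye, compound ~10 min, then stimulation buffer; fluorescence decrease read kinetically; AC50 from Hill fits.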

[36] = tested on: Zika virus NS2B-NS3 protease; assay: Primary screen GU AMC qHTS for Zika virus inhibitors (AID 1347154)
Outline: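 Unlinked Zika NS2B hydrophilic domain/NS3 protease domain noncovalent complex (25 nM final) in 10 mM Tris-HCl pH 8.0, 0.01% Tween 20, with AMC peptide substrate. Fluorescence (ex 340, em 450 nm) change over 15 min, room temperature; percent inhibition fitted to 4-parameter Hill equation.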

[37] = Primary qHTS for small molecule stabilizers of the endoplasmic reticulum resident proteome: Secreted ER Calcium Modulated Protein (SERCaMP) assay (AID 1508630)
Outline: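 GLuc-SERCaMP-expressing SH-SY5Y cells, pretreated 16 h with compound, are challenged with thapsigargin to empty ER calcium stores; after 4 h, coelenterazine is added directly to the medium and luminescence is imaged.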

CCCn1c(=O)c2[nH]c(-c3ccc(OCC(=O)Nc4ccc(C#N)cc4)cc3)nc2n(CCC)c1=O
inactive: activity change, negative = inhibition [1] -2.44% | activity change, negative = inhibition [2] -7.64% | activity, negative = inhibition [3] -13.8% | Potency [4] > 46 µM | Potency [5] > 46 µM | Potency [6] | Potency [7] | outcome [8] | Potency [9] | Potency [10] | Potency [11] | outcome [12] | outcome [13] | outcome [14] | activity change, negative = inhibition ([15]; at 57.5 µM (top of the series)) 1.01% | Potency [16] | Potency [17] | Potency [18] | Potency [19] | Potency [20] | Potency [21] | Potency [22] | Potency [23] | Potency [24] | Potency [25] | Potency [26] | Potency [27] | Potency [28] | Potency [29] | Potency [30] | outcome [31] | outcome [32] | outcome [33] | outcome [34] | Potency [35] | Potency [36] | Potency [37]
-12.2%: max response ([15]; measured here: cell count channel max response)
-10.7%: max response ([15]; measured here: lipid channel max response)
